Compound activity deposited in PubChem BioAssay by several laboratories.
Gli-Sufu block = Gli-Sufu pathway antagonism; AID 588413; Sufu-KO-LIGHT fibroblasts, Gli luciferase reporter luminescence; 340,000 tested, 0.74% active; inhibition, % at 5 µM;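 active = inhibition above about 55%, limit read from the data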
MPTP block = permeability transition pore inhibition; isolated mouse mitochondria, Ca2+ swelling absorbance, 30 min; inhibition, % at 10 µM; 360,000 tested, 1.4% active; AID 602449;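 active = inhibition of 50% or more, scaled per plate between neutral and stimulator controls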
Beta cell apopt = beta cell apoptosis inhibition | 300,000 tested, 0.8% active | AID 435005 | INS-1E cytokine-induced death, ATP luminescence, 48 h; percent of positive-control rescue, neutral wells zero | protection from apoptosis, % (concentration not given with the values);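 active = Every replicate reaches about 75%, or at least half do and their mean reaches it too, limit read from the data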;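 note: higher means more ATP so stronger rescue from cytokine killing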
CSC inhib = blocks cancer stem cells | cancer stem cell-like cells viability, luminescence | inhibition, % at 7.5 µM | 300,000 tested, 1.1% active; in the data active = inhibition above about 75%; tested in HMLE shEcad cells
NR3A LBD binder = NR3A (human) ligand-binding domain modulation; NR3A LBD differential scanning fluorimetry, Tm shift; 0% = protein alone, 100% = glycine-bound protein; 340,000 tested, 2.5% active; Tm shift relative to glycine control, % at 25 µM;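 active = melting temperature shift of at least 10% of the positive control shift, at one fixed dose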
Mdm2 MdmX PPI = human Mdm2/MdmX binding inhibition; O15151+Q00987; SaOS-2 split-luciferase Mdm2/MdmX complementation, luminescence; inhibition, % at 8 µM; 330,000 tested, 3% active; AID 485346;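 active = inhibition of at least 50% at 8 µM in the primary screen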
Mdm2-MdmX conf = confirmation of human Mdm2/MdmX interaction inhibitors; shares compounds with Mdm2 MdmX PPI; Mdm2-MdmX binding, luminescent assay; inhibition, % at 8 µM; 10,000 tested, 55% active; AID 489028; in the data active = inhibition above about 40%
Full FLuc ctr = full-length luciferase inhibition in Mdm2/MdmX counter-screen | shares compounds with Mdm2 MdmX PPI | 6,200 tested, 77% active | SaOS-2 full-length luciferase counterscreen, luminescence | inhibition, % at 8 µM | AID 504607;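 active = mean inhibition at 8 µM reaching about 37%, which flags the compound as non-specific, limit read from the data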;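 note: p53-null SaOS-2 cells with luciferase driven by a doxycycline-inducible promoter; compound on cells about two nights before reading with doxycycline added after day one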
Large screens that a line does not name were inactive (follow-up assays come after a bar, where shown); ! = not confirmed by another sample. An excerpt weighted towards active compounds, which were near 6.6% of everything screened.

Cc1nnc2c3ccccc3c(-c3cccc4ccccc34)nn12	none (no result: Beta cell apopt, CSC inhib, Mdm2 MdmX PPI)
Cn1nnnc1Sc1ncnc2scc(-c3ccc(Br)cc3)c12	Mdm2 MdmX PPI 99 (no result: CSC inhib) | Mdm2-MdmX conf 100 | Full FLuc ctr 53
C/C(=N\NC(=O)c1nnn(-c2nonc2N)c1-c1ccccc1)c1ccccc1O	Gli-Sufu block 68, Beta cell apopt 90, Mdm2 MdmX PPI 82 (no result: CSC inhib) | Mdm2-MdmX conf 84 | Full FLuc ctr 51
Cc1ccc(S(=O)(=O)c2cc3c(=O)n4ccccc4nc3n(C3CCCCC3)c2=N)cc1	none
CCc1cccc(CC)c1NC(=S)NCCc1c(C)[nH]c2ccccc12	Mdm2 MdmX PPI 51 | Mdm2-MdmX conf inactive
COc1cc(-c2nnc(NC(=O)CCS(=O)(=O)c3ccc(F)cc3)o2)cc(OC)c1OC	Mdm2 MdmX PPI 72 (no result: Beta cell apopt) | Mdm2-MdmX conf 69 | Full FLuc ctr 48
O=C(Nc1ccc2c(c1)OCCO2)Nc1ccc2c(c1)OCO2	none
Cc1ccc(S(=O)(=O)N2CCN(CC(=O)N/N=C\c3ccc(Cl)c([N+](=O)[O-])c3)CC2)cc1	Mdm2 MdmX PPI 63.7 | Mdm2-MdmX conf inactive
COc1ccc(-c2c([C@H]3[C@H]4C=CC[C@@H](C)[C@@H]4C(=O)N3Cc3ccccc3)ccc3ccccc23)cc1	Beta cell apopt 107, Mdm2 MdmX PPI 69 | Mdm2-MdmX conf inactive
CCc1cccc2c(C(=O)COC(=O)c3ccccc3)c[nH]c12	none
COc1ccc(CCNC(=O)C(F)(F)F)cc1S(N)(=O)=O	none (no result: Gli-Sufu block, Beta cell apopt, CSC inhib, NR3A LBD binder, Mdm2 MdmX PPI)
COc1cc(C(CCN2CCCC(C)C2)c2c(OC)cc(OC)c3c(-c4ccccc4)cc(=O)oc23)cc(OC)c1OC (stereo not given)	Mdm2 MdmX PPI 82 | Mdm2-MdmX conf inactive
CCCCCCCCCCCCCCCC[n+]1cccc(C(=O)N(CC)CC)c1	Gli-Sufu block 72!, Beta cell apopt 91, CSC inhib 143, Mdm2 MdmX PPI 77 | Mdm2-MdmX conf 66 | Full FLuc ctr inactive
COc1cc(OC)c2c(-c3cccc(-c4ccc(OC(F)(F)F)cc4)c3)cc(=O)oc2c1	none (no result: Beta cell apopt, CSC inhib)
O=C(C1=C[C@H](c2ccccc2)C[C@H](OCCCCO)O1)N1CCN(Cc2ccccc2)CC1	none
COc1cc(C(=O)OCC(=O)c2cc(C)n(C)c2C)cc(NC(=O)c2ccco2)c1OC	Mdm2 MdmX PPI 74 | Mdm2-MdmX conf inactive
O=c1c2ccccc2nc(-c2ccc(Cl)c(Cl)c2)n1O	Mdm2 MdmX PPI 82 | Mdm2-MdmX conf 64 | Full FLuc ctr inactive
COc1cccc(CC2(CO)CCN(S(=O)(=O)c3ccc(OC)cc3OC)CC2)c1	none (no result: Beta cell apopt)
Cc1cc2cc(C)c(NCCNC(=O)c3ccccc3)nc2cc1C	none
C[C@@H](c1ccccc1)N1C[C@H]2CCCN2c2cc(Br)ccc2S1(=O)=O	Mdm2 MdmX PPI 53.8 (no result: Beta cell apopt, CSC inhib) | Mdm2-MdmX conf 42.5 | Full FLuc ctr 41.4
COc1ccc(-c2[nH]n(-c3ccc([N+](=O)[O-])cc3)c(=O)c2C=NCc2ccc(F)cc2)cc1	Mdm2 MdmX PPI 80.0 | Mdm2-MdmX conf inactive
COc1ccc2c(c1OC)C(=O)OC2Nc1ccccn1 (stereo not given)	none
O=S(=O)(c1ccccc1F)N1CCC(c2nc3ccccc3[nH]2)CC1	none (no result: CSC inhib)
CCCCc1nnc(NC(=O)CCS(=O)(=O)c2ccc(C)cc2)s1	Mdm2 MdmX PPI 57 | Mdm2-MdmX conf inactive
Cn1nnnc1Sc1ncnc2scc(Br)c12	CSC inhib inconclusive, Mdm2 MdmX PPI 99 | Mdm2-MdmX conf inactive
COc1ccccc1CN(C(=O)CNC(=O)c1ccco1)C(C(=O)NCC1CCCO1)c1ccccc1 (stereo not given)	none
CC(=O)Nc1ncnc2c1c(-c1ccc(Cl)cc1)nn2C(C)(C)C	Mdm2 MdmX PPI 73.2 | Mdm2-MdmX conf inactive | Full FLuc ctr 55.2
Cc1cc(C)n2c3c(c(C#N)c2n1)CCCC3	none
Cn1c(=O)c2c(nc(Oc3ccc4ccccc4c3)n2C)n(C)c1=O	Mdm2 MdmX PPI 52 | Mdm2-MdmX conf 62 | Full FLuc ctr inactive
